GPR151 activ: activators of human GPR151. activation, % at 11.2 µM. Q8TDV0. PathHunter beta-arrestin GPR151 cells, luminescence. 650,000 compounds, 1% hits; in the data active = activation above about 4.9%
TEAD-YAP block: TEAD-YAP interaction inhibition | HEK-TIYL cells, TEAD-Gal4/YAP UAS-luciferase luminescence | inhibition, % at 9.12 µM | 640,000 compounds, 1.4% hits; in the data active = inhibition above about 32%
MITF primary: inhibitors of human MITF | AlphaScreen MITF homodimerization, bead proximity signal | inhibition, % at 2.6 µM | 650,000 compounds, 0.91% hits | AID 1259374; in the data active = inhibition above about 50%
Target sequence (O75030 whole entry, looked up): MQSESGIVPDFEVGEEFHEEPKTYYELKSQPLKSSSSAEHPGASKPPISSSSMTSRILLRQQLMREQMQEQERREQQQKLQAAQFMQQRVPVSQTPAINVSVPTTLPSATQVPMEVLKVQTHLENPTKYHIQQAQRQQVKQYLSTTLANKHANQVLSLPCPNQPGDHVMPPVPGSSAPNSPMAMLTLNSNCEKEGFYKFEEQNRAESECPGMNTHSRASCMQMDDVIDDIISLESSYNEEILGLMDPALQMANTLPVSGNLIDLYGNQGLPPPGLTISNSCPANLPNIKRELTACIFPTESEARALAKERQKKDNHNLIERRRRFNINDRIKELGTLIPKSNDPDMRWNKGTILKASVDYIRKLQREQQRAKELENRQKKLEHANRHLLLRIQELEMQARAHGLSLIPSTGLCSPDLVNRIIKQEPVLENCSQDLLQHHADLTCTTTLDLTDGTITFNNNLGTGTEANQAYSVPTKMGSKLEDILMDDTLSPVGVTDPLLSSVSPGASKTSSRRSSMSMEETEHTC
FBW7 activator: activators of human E3 ligase FBW7; 650,000 compounds, 0.13% hits; normalized activity (activation), % at 26.1 µM; AlphaScreen FBW7–phospho-cyclin E peptide binding, activator screen; Q969H0; AID 1259310; in the data active = normalized activity above about 1.9%;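 also: purified mutant Fbw7 with reduced substrate affinity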
Hits are given with their value; i = inactive; ! = a repeat was not active. In the library only some 3.5% were active in any assay of this set; here they are far more common.

SMILES | GPR151 activ | TEAD-YAP block | MITF primary | FBW7 activator
COC(=O)c1c(N)sc(C(=O)Nc2cccc(Cl)c2)c1C | i | 72 | i | i
COc1ccc(-c2cc(C(=O)NCC(C)C)no2)cc1OC | i | i | i | i
CCCCCCCCNC(=O)c1ccc([N+](=O)[O-])o1 | i | 35 | i | i
CCOC(=O)CSc1nc2c(sc(=S)n2-c2ccc(Cl)c(C)c2)c(=O)n1-c1ccccc1OC | i | i | i | 2.1
COc1ccc(C2=CC(c3ccccc3F)n3c(nc4ccccc43)N2)cc1 (configuration not stated) | i | 35 | i | i
CCNc1nc(NC(C)C)nc(Oc2ccc(=O)n(-c3ccccc3)n2)n1 | i | i | i | i
O=C1CCCN1CCCNc1nc(Nc2cnccn2)nc2c1ncn2-c1ccccc1 | i | 46 | i | i
CCN(CC)c1ccc(C2CC(c3ccc(C)cc3)=NN2C(=O)CCC(=O)O)cc1 (configuration not stated) | i | 46 | i | i
CS(=O)(=O)Nc1ccc(-c2nnc(SCC(=O)Nc3ccccc3F)o2)cc1 | i | 37.1 | i | i
CCCNc1cc(Nc2ccccn2)nc(N)n1 | i | 34 | i | i
CN(C)c1ncn(-c2ccc(Nc3nccc(-c4cncc(N5CCOCC5)c4)n3)cc2)n1 | i | 63 | i | i
N#Cc1ccc(OCCOCCn2cncn2)cc1 | i | i | i | i
CCN1/C(=C\c2c(O)c(=O)c2=O)Sc2ccccc21 | i | i | i | i
COc1ccc(-c2nc(C(N)=O)c3[nH]c(=O)n(-c4ccc(F)cc4)c3n2)cc1 | i | 36.2 | i | i
COc1cccc(C(=O)Nc2ccc(OC(C)C)cc2)c1 | i | 74.8 | i | i
O=CN1CCN(Cc2coc3c(Cl)cc(Cl)cc3c2=O)CC1 | i | i | i | i
Cc1sc(NC(=O)c2ccc3c(c2)OCO3)c(C(N)=O)c1-c1ccccc1 | i | 90 | i | i
O=C1N[C@@H](Cc2ccccc2)C(=O)N2CCN(Cc3ccc(Cl)cc3)C[C@H]12 | i | i | i | 2.1
CCC1=C(C)C(C(F)(F)F)(C(F)(F)F)C(C#N)=C(N)N1c1ccccc1F | i | i | i | i
CCOC(=O)c1ccc2c(c1)C1C=CCC1C(C(=O)O)N2 (configuration not stated) | i | i | 76.3 | i
Cc1ccc(Cl)c(OCC(=O)Nc2nccs2)c1 | i | 56.1 | i | i
CN1C(=O)/C(=C2\SC(=Nc3ccc(Br)cc3)NC2=O)c2ccccc21 | i | i | i | i
CCOc1ccc(C(=O)Nc2sc(C)c(C)c2C#N)cc1 | i | i | i | i
Cc1cc2c(cc(C(=O)NCCc3ccccc3)n2C)s1 | i | 58 | i | i
CCOC(=O)C1=C(C)N=c2s/c(=C\c3ccc(Cl)cc3Cl)c(=O)n2C1c1ccc(N(C)C)cc1 (configuration not stated) | i | i | i | i
SMILES | GPR151 activ | TEAD-YAP block | MITF primary | FBW7 activator
O=S(=O)(c1cccc(S(=O)(=O)N2CCc3ccccc32)c1)N1CCCC1 | i | 43 | i | i
COc1ccccc1NC(=O)C1=C(C)NC2=C(C(=O)CC(C)(C)C2)C1c1cccc(O)c1 (configuration not stated) | i | i | i | 2.4
COc1ccc(NC(=O)C2CC(=O)N(c3ccccc3)C2)cc1Cl (configuration not stated) | i | i | i | i
COc1ccccc1N1CCN(C(=O)c2cc(OC)c(OC)c(OC)c2)CC1 | i | 64.3 | i | i
CC1(C)CC(=O)C=C(NNC(=O)c2ccc(O)cc2)C1 | i | i | i | i
COc1ccc(OC)c(C2CC(=O)c3c([nH]c(C(=O)OCCOC(C)C)c3C)C2)c1 (configuration not stated) | i | 45 | i | i
CCCn1cc([C@@H]2C[C@H]3CN(Cc4cccc(OC)c4)C(=O)[C@]34CCCN24)c(C)n1 | i | i | i | i
Cc1ccc(CN2CCN3C(=O)[C@H](C)N(C)C(=O)[C@H]3C2)cc1F | i | i | i | i
CCOC(=O)CN1CCN(c2ccc(-c3cccc(C=O)c3)cn2)CC1 | i | i | i | i
Cc1cc(NCc2cccc(C(F)(F)F)c2)nc(N2CCCC2CO)n1 (configuration not stated) | i | 42 | i | i
Cc1ccc(-n2c(O)c(/C=N/c3ccccn3)c(=O)[nH]c2=O)cc1 | i | i | i | i
COc1ccc([N+](=O)[O-])cc1N1C(=O)C2CC=C(Cl)CC2C1=O (configuration not stated) | i | i | i | i
CC(C)C(CO)Nc1nccn2c(-c3cccc(NS(C)(=O)=O)c3)cnc12 (configuration not stated) | i | 54.8 | i | i
COC(=O)CN1C(=S)N(C)C(=O)/C1=C/c1ccc(OC)c(Br)c1 | i | i | i | i
O=[N+]([O-])c1cc(CN2CCN(c3cccc(C(F)(F)F)c3)CC2)c(O)c2ncccc12 | i | i | i | i
CCC(C)(C(=O)NC1CCCC1)N(Cc1ccco1)C(=O)CNC(=O)c1ccccc1 (configuration not stated) | i | i | i | 2.3
CCn1c(SCC(=O)Nc2cccc(C)c2C)nnc1C1CC1 | i | i | i | i
COc1cc(OC)c(OC)cc1/C=N/Nc1ccccn1 | i | i | i | i
CCCNc1nc(Nc2ccncn2)nc2nc[nH]c12 | i | 35.8 | i | i
O=C1CCCN1CCCNc1nc(Nc2ccncn2)nc2c1ncn2-c1ccccc1 | i | 38 | i | i
COc1cc(OC)cc(C2=NC3(CCCCC3)NC2=O)c1 | i | i | i | 2.1
COc1ccc(C2=N/C(=C\c3cc(Br)c(OC(C)=O)c(OC)c3)C(=O)O2)cc1[N+](=O)[O-] | i | i | i | i
Oc1cc(O)c2c(c1)O[C@H](c1ccc(O)c(O)c1)[C@@H](O)C2 | i | i | 57! | i
CCC(=O)Nc1nc2c(Cl)ccc(Cl)c2s1 | i | i | i | i
NN1C(=O)/C(=C/c2ccc(O)c(Br)c2)SC1=S | i | 33 | i | i
SMILES | GPR151 activ | TEAD-YAP block | MITF primary | FBW7 activator
COc1cc(CN2CCN(c3ccccc3C)CC2)cc(OC)c1OC | i | i | i | i
COc1cccc(/C=N/NC(=O)c2cc(-c3ccc(C)cc3)n[nH]2)c1O | i | 79 | 62 | i
CCn1c(-c2cccc(Cl)c2)n[nH]c1=S | i | i | i | i
Oc1ccc(-c2cnc3c(N4CCOCC4)nccn23)cc1 | i | 79 | i | i
CCc1ccccc1Nc1nc(N)nc(Cn2nnc(-c3ccccc3)n2)n1 | i | 39.4 | i | i
Oc1ccc(Cl)c(C(Nc2ccccn2)c2ccc3cccnc3c2O)c1 (configuration not stated) | i | 81 | i | i
COc1ccc(N/N=C/c2c(O)n(-c3cccc(Cl)c3)c(=O)[nH]c2=O)cc1 | i | i | i | i
CSCCOC(=O)c1[nH]c2c(c1C)C(=O)CC(c1ccco1)C2 (configuration not stated) | i | 50.2 | i | i
c1ccc(-n2cnc3c(Nc4ccc(N5CCOCC5)cc4)nc(Nc4ccc(-n5ccnc5)cc4)nc32)cc1 | i | 41 | i | i
CC(C)CNC(=O)CCn1c(=O)sc2ccccc21 | i | i | i | i
O=C1OCC2=C1C(c1ccccc1Br)c1cc3c(cc1N2)OCO3 (configuration not stated) | i | 39.9 | i | i
Cc1ccnc(NC(=O)C2CCCC2)c1 | i | i | i | i
CCCCCCCCCC(=O)NCC(=O)O | i | i | i | i
COC(=O)c1ccc(CSC2=C(C#N)C(c3cccnc3)C3=C(CCCC3=O)N2)cc1 (configuration not stated) | i | i | i | i
CCc1cccc(NC(=O)CCCC(=O)O)c1 | i | i | i | i
O=C(Cn1cnc2ccccc21)NC1(c2cccc(F)c2)CCCC1 | i | i | i | i
